From PubChem BioAssay AID2685 (National Center for Advancing Translational Sciences (NCATS), 2010) come the findings set out here.

Out of some 320,000 compounds screened, about 2,100 (0.66%) were called active. Roughly 53% stayed inconclusive and do not appear here. The call rests on the fitted dose curve; in most records, active means well fitted inhibition curve with a large enough effect in the signal ratio, with a control signal flat (not every such curve was filed as active); inconclusive means small, poorly fitted or top-dose-only effect, or effect the other way, or a change in a side signal; inactive means flat fitted curve, though single readings scatter; the % refers to the signal ratio. The list comes from a sample in which actives are over-represented; it also holds similar structures and randomly drawn compounds.
Potency means the concentration at half of the fitted maximal effect.

The nature of this assay: qHTS Assay for Lipid Storage Modulators in Drosophila S3 Cells.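 On cell number change: cells counted by Cell Tracker Red CMTPX staining in the red channel.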 On lipid storage change, negative = inhibition: on the % scale 0 is the no-effect control and ±100 the full control effect. As to conditions: BODIPY lipid droplet fluorescence, 18-24 h, cells fed with added oleic acid; cell number change: measured here: cell count max response; series mostly up to 46.1 µM; lipid storage change, negative = inhibition: at the top concentration. Summed up: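 Drosophila S3 cells loaded with oleic acid (400 uM, as added) and compounds at several concentrations; lipid droplets imaged by 488-nm laser-scanning cytometry, 500–530 nm intensity and object ratio to cell channel. Percent activity normalized to 20 uM Triacsin C.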
As for `CCN(CC)CCCNC(=O)CSc1nc(-c2ccc(F)cc2)cc(C(F)(F)F)n1`, the “lipid storage change, negative = inhibition” value was 0.643% (inactive) and the cell number change is 4.94%.
On to `Cc1c(C(=O)O)sc2nc(/C=C/c3cccc(O)c3)[nH]c(=O)c12`, for which the “lipid storage change, negative = inhibition” value is 0.183% (inactive) and the cell number change was 5.19%.
For `Cc1cc(-c2nc(C)c(C(=O)NNC(=O)NC(C)C)s2)no1`, the compound was classed as inactive and the cell number change was 5.79%.
Turning to `O=C(COc1coc(CN2CCN(c3ccccc3)CC2)cc1=O)NCC1CCCO1` (centres undefined), the outcome was “inactive [at 0.0737 µM]”.
For the compound `O=C(NNC(=O)c1ccccc1O)c1ccc(NS(=O)(=O)c2ccc(F)c(F)c2)cc1`, the “lipid storage change, negative = inhibition” value was 8.77% (inactive) and the cell number change was determined as 6.77%.
For `CCOC(=O)Cn1nc(C)c(NC(=O)CCc2ccccc2)c1C`, the “lipid storage change, negative = inhibition” value is -3.97% (inactive) and the cell number change is 12.6%.
Taken in the same sequence, the figures for `CSc1nc(-c2ccc(Cl)cc2)c(C#N)c(=O)[nH]1` were 0.0192% (inactive) and -0.138%.
With `Cc1ccc(S(=O)(=O)N2CCOCC2)cc1NC(=O)COc1ccc(C(=O)c2ccccc2)cc1`, the Potency is 7.31 µM (active) and the cell number change was 12.9%.
On to `COCCCNC(=O)CCC(=O)NNc1nc2ccccc2c2nc(-c3ccccc3)nn12`, for which the “lipid storage change, negative = inhibition” value was 4.69% (inactive) and the cell number change is 5.05%.
`CS(=O)(=O)N(CC(=O)Nc1cccc([N+](=O)[O-])c1)c1cccc(F)c1`: the “lipid storage change, negative = inhibition” value was 26% (inactive) and the cell number change was -2.63%.
The corresponding values for `CNc1ccc(Oc2c(F)c(F)nc(F)c2F)cc1` are 5.56% (inactive) and -27.7%.
The corresponding values for `O=C(NCCc1ccc(Cl)cc1)Nc1ccc(F)cc1` are -17.8% (inactive) and -2.02%.
For the compound `CCOC(=O)c1[nH]c2ccccc2c1NC(=O)c1nonc1C`, the Potency was 2.06 µM (active) and the cell number change stood at 103%.
Regarding `CCOc1cc(N2CCOCC2)c(OCC)cc1NC(=O)Cn1[nH]c(=O)c2ccccc2c1=O`, the call was inactive and the cell number change is 7.32%.
As for `O=C(OCC(=O)N1CCOCC1)c1c(Cl)ccc(Cl)c1Cl`, the call was inactive.
`COc1ccc(Cc2nc3ccc(C(=O)NC(C)c4cn(C)nc4C)cc3o2)cc1` (centres undefined): the compound was called inactive and the cell number change was -22.9%.
With `O=C(CN1CCN(S(=O)(=O)c2ccccc2)CC1)NC1CC1`, the call was inactive and the cell number change is -0.697%.
`COc1ccc(C2=NOC(C(=O)Nc3ccc4c(c3)OCO4)C2)cc1` (centres undefined): the “lipid storage change, negative = inhibition” value is -25.4% (inactive) and the cell number change was 14.2%.
As to `O=C(CCN1C(=O)/C(=C\c2ccccc2F)SC1=S)N1CCCCC1`, the “lipid storage change, negative = inhibition” value was 0.243% (inactive) and the cell number change was 13.6%.
Turning to `Cc1c(C(=O)OC(C)C)nnn1-c1nonc1N`, the “lipid storage change, negative = inhibition” value is -3.46% (inactive) and the cell number change was 7.24%.
The corresponding values for `CSc1nnc2c(n1)[nH]c1c(C)cccc12` are 15.9% (inactive) and -19.5%.
On to `CC(=O)Oc1ccc(C(=O)Nc2ccc(S(=O)(=O)N3CCOCC3)cc2)cc1`, for which the outcome was inactive and the cell number change was -28%.
On to `O=C(NCc1ccco1)C1CCCN1C(=O)Nc1ccc(Br)cc1` (centres undefined), for which the Potency is 7.31 µM (active) and the cell number change was 13.3%.
Taken in the same sequence, the figures for `CCSc1nnc([C@@H]2CCCN2C(=O)OC(C)(C)C)o1` were 23.1 µM (active) and 6.53%.
The corresponding values for `Oc1ccccc1-n1c(-c2ccccc2)ccc1-c1ccccc1` are 2.06 µM (active) and -6.63%.
With `Cc1cccc(NC(=O)c2cc(Cl)ccc2[N+](=O)[O-])c1`, the “lipid storage change, negative = inhibition” value was 4.85% (inactive).
With `CCOC(=O)c1c(NC(=S)N2CCOCC2)sc2c1CCN(C(=O)OCC)C2`, the “lipid storage change, negative = inhibition” value is -15.8% (inactive) and the cell number change is -10.4%.
Taken in the same sequence, the figures for `COC(=O)c1cccc(-c2ccc(/C=N/N3C(=O)C4C5C=CC(C6CC56)C4C3=O)o2)c1` (centres undefined) were -10.1% (inactive) and -7.37%.
The corresponding values for `CC(C(=O)Nc1ccc(F)c(F)c1F)N(C)Cc1cccs1` (centres undefined) are -15.3% (inactive) and 25.5%.
For the compound `COc1ccc(NC(=O)C2=CC(c3ccc(C)cc3)=NS(=O)(=O)N2C)cc1OC`, the compound was called inactive and the cell number change was determined as -8.07%.
For the compound `O=C(COC(=O)c1cc(S(=O)(=O)N2CCOCC2)ccc1O)NCC1CCCO1` (centres undefined), the “lipid storage change, negative = inhibition” value is 19.7% (inactive) and the cell number change was -22.6%.
The corresponding values for `Cc1ccc(C)n1NC(=O)c1ccc(Cl)cc1Cl` are 17.2% (inactive) and 0.742%.
Consider `O=C(NC1CCN(C(=O)NCc2ccccc2)CC1)c1cccc(F)c1`, for which the Potency was 29.1 µM (active) and the cell number change was 11.7%.
As to `COc1ccc(N2C(=O)C3CCCN3C2=O)cc1` (centres undefined), the Potency was 18.4 µM (active) and the cell number change was 13.7%.
With `O=C(Nc1ccc(N2CCOCC2)cc1)C1CC1`, the “lipid storage change, negative = inhibition” value was 11.2% (inactive) and the cell number change came to 20.3%.
As for `Cc1cc(C)cc(N(CC(=O)O)S(=O)(=O)c2c(C)noc2C)c1`, the Potency was 23.1 µM (active) and the cell number change stood at 2.34%.
With `N/C(=N\OC(=O)c1cc([N+](=O)[O-])ccc1Cl)c1cccnc1`, the “lipid storage change, negative = inhibition” value was -20.1% (inactive) and the cell number change is -8.86%.
For the compound `O=C(Nc1cccc(-c2ccc(F)cc2)c1)C1CCCN(Cc2cccnc2)C1` (centres undefined), the “lipid storage change, negative = inhibition” value was -8.86% (inactive) and the cell number change was -21.8%.
Consider `CSCCNC(=O)Nc1c(-c2c(Cl)cccc2Cl)noc1C`, for which the result was inactive.
With `CCOCCCNC(c1ccccc1)c1ccncc1` (centres undefined), the result was inactive and the cell number change worked out at 7.02%.
Take `COc1ccc(C(=O)CN2CCN(c3ccc(Cl)cc3)CC2)cc1OC`: the result was inactive and the cell number change is 16.9%.
In the case of `CCCCN(C(=O)C1CC(=O)N(Cc2ccc(C)cc2)C1)c1c(N)n(CCCC)c(=O)[nH]c1=O` (centres undefined), the call was inactive and the cell number change amounted to 2.26%.
Take `O=S(=O)(NCC(c1ccco1)N1CCN(c2ccccc2F)CC1)c1ccccc1` (centres undefined): the “lipid storage change, negative = inhibition” value is 15.1% (inactive) and the cell number change stood at 26.9%.
For `COc1cccc(NC(=O)CCNC(=O)c2ccccc2Cl)c1`, the “lipid storage change, negative = inhibition” value is -15.6% (inactive) and the cell number change was -13.1%.
In the case of `N=c1c(C(=O)NCCN2CCOCC2)cc2c(=O)n3ccccc3nc2n1CCCN1CCOCC1`, the Potency was 7.31 µM (active) and the cell number change is 8.12%.
`Cc1nn(-c2ccccc2)c(=S)n1-c1ccccc1`: the Potency is 32.6 µM (active) and the cell number change turned out to be -7.47%.
`COc1ccc(C2C(C(=O)c3ccco3)=C(O)C(=O)N2CC2CCCO2)c(OC)c1` (centres undefined): the “lipid storage change, negative = inhibition” value is -8.33% (inactive) and the cell number change was -0.87%.
`COc1ccc(-n2c(O)c(/C=N/NS(=O)(=O)c3ccc(C)cc3)c3ccccc3c2=O)cc1OC`: the Potency is 8.2 µM (active) and the cell number change was -21%.
Turning to `CC(CNC(=O)CCCn1ncn2c(cc3occc32)c1=O)c1ccccc1` (centres undefined), the compound was called inactive and the cell number change was 24%.
